In assay [1] the target is Oxysterols receptor LXR-alpha (Homo sapiens) (UniProt Q13133). Nature of the assay: ATG_LXRa_TRANS: Attagene TRANS-FACTORIAL HepG2 Assay for human Liver X Receptor alpha (LXRa) (AID 2282980; active = hit-call score of the fitted dose curve at least 0.9, where 1 is the maximum). Conditions: HepG2 Attagene TRANS reporter, LXRa transactivation. A digest of the protocol: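 Transfect HepG2 with GAL4-UAS multiplex reporter constructs (TRANS format, chimeric receptor-GAL4); treat 24 h; extract RNA, reverse-transcribe, PCR-amplify, FAM-label, HpaI-digest; resolve fragments by capillary electrophoresis. Upward response vs DMSO.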
Sequence of Oxysterols receptor LXR-alpha (Homo sapiens) (Q13133 whole entry, looked up, the tested form may be a part): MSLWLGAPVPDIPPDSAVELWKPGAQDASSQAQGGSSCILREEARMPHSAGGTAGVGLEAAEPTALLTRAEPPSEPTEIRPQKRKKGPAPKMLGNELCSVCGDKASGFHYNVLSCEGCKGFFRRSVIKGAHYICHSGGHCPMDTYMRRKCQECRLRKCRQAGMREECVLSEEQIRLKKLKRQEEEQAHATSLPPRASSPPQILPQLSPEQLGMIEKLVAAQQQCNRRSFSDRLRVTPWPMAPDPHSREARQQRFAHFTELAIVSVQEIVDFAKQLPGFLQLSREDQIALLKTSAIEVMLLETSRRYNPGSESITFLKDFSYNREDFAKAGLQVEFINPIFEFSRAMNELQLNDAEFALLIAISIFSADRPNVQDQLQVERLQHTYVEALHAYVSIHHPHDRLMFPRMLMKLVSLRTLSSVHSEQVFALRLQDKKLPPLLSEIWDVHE

Assay [2] deals with Oxysterols receptor LXR-beta (Homo sapiens) (UniProt P55055). Nature of the assay: ATG_LXRb_TRANS: Attagene TRANS-FACTORIAL HepG2 Assay for human Liver X Receptor beta (LXRb) (AID 2282981; active = hit-call score of the fitted dose curve at least 0.9, where 1 is the maximum). As to conditions: HepG2 Attagene TRANS GAL4-LXRb reporter, mRNA. A digest of the protocol: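 Readout: fluorescent reporter mRNA fragments resolved by capillary electrophoresis after RT-PCR. System: transiently transfected human HepG2, exogenous LXRb-Gal4 chimera driving GAL4-UAS reporter, 24 h dosing. Activity fitted upward against DMSO baseline.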
Sequence of Oxysterols receptor LXR-beta (Homo sapiens) (P55055 whole entry, looked up, the tested form may be a part): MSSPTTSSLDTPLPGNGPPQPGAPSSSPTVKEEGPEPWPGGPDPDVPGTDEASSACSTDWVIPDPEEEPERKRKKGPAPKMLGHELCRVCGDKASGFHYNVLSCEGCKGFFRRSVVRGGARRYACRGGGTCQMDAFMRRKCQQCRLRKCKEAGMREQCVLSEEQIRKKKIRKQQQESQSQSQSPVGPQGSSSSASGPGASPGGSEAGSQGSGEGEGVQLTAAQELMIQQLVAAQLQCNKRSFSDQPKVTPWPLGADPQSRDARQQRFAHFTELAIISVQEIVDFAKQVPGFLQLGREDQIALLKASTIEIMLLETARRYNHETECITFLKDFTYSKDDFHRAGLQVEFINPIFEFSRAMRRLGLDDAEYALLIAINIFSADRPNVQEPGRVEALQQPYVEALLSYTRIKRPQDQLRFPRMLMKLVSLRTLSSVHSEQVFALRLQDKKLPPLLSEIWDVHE

Assay [3] concerns the target Hepatocyte nuclear factor 4-alpha (Homo sapiens) (UniProt P41235). Nature of the assay: ATG_HNF4a_TRANS: Attagene TRANS-FACTORIAL HepG2 Assay for human Hepatocyte Nuclear Factor 4 alpha (HNF4a) (AID 2282982; active = hit-call score of the fitted dose curve at least 0.9, where 1 is the maximum). As to conditions: HepG2 HNF4a transactivation reporter, mRNA readout. The gist of the method: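 Transient MRTU transfection of HepG2, 24 h dosing. Readout: reporter mRNA via RT-PCR + capillary electrophoresis, fluorescence; activity fit upward relative to DMSO control.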

Assay [4] in a line: ATG_M_06_TRANS: Attagene TRANS-FACTORIAL HepG2 Assay for M06 Transcription Factor (Internal Marker) (AID 2282983; active = hit-call score of the fitted dose curve at least 0.9, where 1 is the maximum;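 also: reporter transcript level by RT-PCR then capillary electrophoresis fluorescence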). Conditions: HepG2 Attagene TRANS M06 internal marker reporter. The gist of the method: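 Background control endpoint: reporter mRNA from transiently transfected HepG2 after 24 h dosing, detected by RT-PCR with capillary electrophoresis fluorescence. Analysed for gain versus DMSO.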

The nature of assay [5]: ATG_M_32_TRANS: Attagene TRANS-FACTORIAL HepG2 Assay for M32 Transcription Factor (Internal Marker) (AID 2282984; active = hit-call score of the fitted dose curve at least 0.9, where 1 is the maximum;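 also: transcript level of a background control reporter unit measured by RT-PCR and capillary electrophoresis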). As to conditions: HepG2 Attagene TRANS M32 internal marker reporter. A digest of the protocol:
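Read-out: fluorescent reporter cDNA fragments resolved by capillary electrophoresis after RT-PCR of total RNA. Transfected HepG2 cells were exposed to chemical for 24 h. Activity scored in the positive direction relative to DMSO.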

Assay [6] deals with Nuclear receptor subfamily 4 group A member 2 (Homo sapiens) (UniProt P43354). Nature of the assay: ATG_NURR1_TRANS: Attagene TRANS-FACTORIAL HepG2 Assay for human Nuclear Receptor Related Protein 1 (NURR1) (AID 2282985; active = hit-call score of the fitted dose curve at least 0.9, where 1 is the maximum). Conditions: HepG2 Attagene TRANS reporter, mRNA readout. A digest of the protocol:
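Read-out: reporter mRNA induction by RT-PCR plus capillary electrophoresis with fluorescence detection, after 24 h dosing of transfected HepG2 cells. Exogenous NR-Gal4 chimera activity drives GAL4-UAS reporter; activity fitted upward versus DMSO.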

For assay [7], the target named is Nuclear respiratory factor 1 (Homo sapiens) (UniProt Q16656). Put plainly: ATG_NRF1_CIS: Attagene CIS-FACTORIAL HepG2 Assay for human Nuclear Respiratory Factor 1 (NRF1) Orphan Gene (AID 2282987). Conditions: HepG2 NRF1 cis-element reporter, Attagene multiplex; actives raise or lower the signal. A digest of the protocol: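 Reporter mRNA induction or loss in HepG2 cells after 24 h dosing; cis-regulated reporter constructs report endogenous transcription-factor activity. Quantified by RT-PCR/capillary electrophoresis fluorescence, DMSO-referenced.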
Sequence of Nuclear respiratory factor 1 (Homo sapiens) (Q16656 whole entry, looked up): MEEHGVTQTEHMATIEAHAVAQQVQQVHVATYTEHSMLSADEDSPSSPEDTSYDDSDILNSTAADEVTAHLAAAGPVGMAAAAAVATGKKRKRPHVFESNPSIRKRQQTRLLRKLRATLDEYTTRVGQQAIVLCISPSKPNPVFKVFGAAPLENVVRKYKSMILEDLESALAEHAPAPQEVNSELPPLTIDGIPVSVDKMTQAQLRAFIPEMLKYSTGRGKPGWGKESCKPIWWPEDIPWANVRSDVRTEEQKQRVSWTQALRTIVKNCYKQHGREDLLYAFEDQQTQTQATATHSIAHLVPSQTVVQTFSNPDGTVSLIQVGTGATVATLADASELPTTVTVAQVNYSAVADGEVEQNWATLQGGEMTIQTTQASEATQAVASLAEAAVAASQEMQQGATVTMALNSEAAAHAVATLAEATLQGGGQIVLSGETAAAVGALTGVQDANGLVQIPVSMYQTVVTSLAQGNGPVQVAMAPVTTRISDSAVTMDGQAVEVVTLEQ

The nature of assay [8]: ATG_NFI_CIS: Attagene CIS-FACTORIAL HepG2 Assay for human Nuclear Factor I (NFI) (AID 2282989). Conditions: HepG2 cis-regulatory reporter, NFI response element transcription; actives raise or lower the signal. The gist of the method:
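Cells: human liver HepG2, transiently transfected with promoter-regulated reporter transcription units. Exposure 24 h. Detection: fluorescent RT-PCR products separated by capillary electrophoresis, normalised to DMSO negative control.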

The target of assay [9] is Myc proto-oncogene protein (Homo sapiens) (UniProt P01106). Nature of the assay: ATG_Myc_CIS: Attagene CIS-FACTORIAL HepG2 Assay for human Myelocytomatosis (Myc) Proto-Oncogene Transcription Factor (AID 2282990). Conditions: HepG2, Attagene cis-reporter transcription factor activity; actives raise or lower the signal. The gist of the method:
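Read-out: fluorescent reporter mRNA fragments resolved by capillary electrophoresis after RT-PCR. Human HepG2 liver cells carried transfected cis-element reporter units and were dosed for 24 h. Gain or loss of signal fitted relative to DMSO baseline.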

Assay [10] in a line: ATG_NF_kB_CIS: Attagene CIS-FACTORIAL HepG2 Assay for human Nuclear Factor Kappa B (NF-kB) (AID 2282991). Conditions: HepG2 Attagene cis-factorial NF-kB reporter mRNA; actives raise or lower the signal. A digest of the protocol:
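DMSO served as negative control and baseline for bidirectional curve fitting. Transiently transfected HepG2 cells were dosed for 24 h, then reporter transcripts were measured by RT-PCR with capillary electrophoresis detection.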

Assay [11] can be described thus: ATG_NRF2_ARE_CIS: Attagene CIS-FACTORIAL HepG2 Assay for human Nuclear Factor Erythroid 2 Related Factor 2 (NFR2) response to Antioxidant Response Elements (ARE) (AID 2282992).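 As to AC50: reporter mRNA level measured by RT-PCR and capillary electrophoresis fluorescence.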 As to conditions: HepG2 Attagene ARE/NRF2 reporter, transcription factor activity; actives raise or lower the signal. A digest of the protocol:
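Fluorescence intensity of reporter-specific cDNA fragments, separated by capillary electrophoresis, reflects mRNA induction in transfected HepG2 cells at 24 h. Activity is fitted bidirectionally, DMSO serving as baseline.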

Assay [12] is described as follows: ATG_Oct_MLP_CIS: Attagene CIS-FACTORIAL HepG2 Assay for human Octamer-Binding Transcription Factor (Oct) (AID 2282993). As to conditions: HepG2 Attagene cis-factorial Oct reporter, mRNA; actives raise or lower the signal. A digest of the protocol: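 HepG2, transient MRTU transfection, cis promoter elements; 24 h dosing; RT-PCR/CE fluorescence read-out of reporter mRNA; fit both directions vs DMSO.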

Assay [13] deals with Cellular tumor antigen p53 (Homo sapiens) (UniProt P04637). Nature of the assay: ATG_p53_CIS: Attagene CIS-FACTORIAL HepG2 Assay for human p53 Transcription Factor (AID 2282994). Conditions: HepG2 p53 cis-element reporter, Attagene mRNA; actives raise or lower the signal. A digest of the protocol: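 Transiently transfected HepG2 (multiple cis reporter transcription units); exposure 24 h; reporter RNA via RT-PCR, 6-FAM extension, 2 h HpaI digest at 37 C, CE detection; DMSO baseline.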
Sequence of Cellular tumor antigen p53 (Homo sapiens) (P04637 whole entry, looked up): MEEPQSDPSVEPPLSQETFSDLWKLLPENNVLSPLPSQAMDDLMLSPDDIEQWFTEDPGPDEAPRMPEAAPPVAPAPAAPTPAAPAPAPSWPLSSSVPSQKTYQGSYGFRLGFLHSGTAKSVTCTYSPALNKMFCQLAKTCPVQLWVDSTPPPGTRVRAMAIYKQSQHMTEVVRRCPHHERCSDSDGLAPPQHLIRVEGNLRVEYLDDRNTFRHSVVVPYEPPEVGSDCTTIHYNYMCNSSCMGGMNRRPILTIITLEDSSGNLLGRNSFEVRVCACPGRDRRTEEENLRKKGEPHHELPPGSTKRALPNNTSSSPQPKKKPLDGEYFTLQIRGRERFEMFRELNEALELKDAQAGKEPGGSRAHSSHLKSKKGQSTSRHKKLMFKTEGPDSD

Assay [14] is described as follows: BSK_3C_TissueFactor: BioMAP Diversity Plus: 3C Assay for Tissue Factor Biomarker Activity (AID 2282997). As to conditions: BioMAP 3C HUVEC, tissue factor biomarker readout; actives raise or lower the signal. The gist of the method:
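After a 24 h chemical exposure of primary human umbilical vein endothelial cells, Tissue Factor levels were quantified by ELISA.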

A short description of assay [15]: BSK_3C_uPAR: BioMAP Diversity Plus: 3C Assay for Urokinase-type plasminogen activator receptor (uPAR) Biomarker Activity (AID 2282998). Conditions: BioMAP 3C HUVEC, uPAR biomarker ELISA; actives raise or lower the signal. The gist of the method: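 A multiplexed primary-cell system built on human umbilical vein endothelium was used, with chemical present for 24 h before reading. Cell-surface uPAR was detected by ELISA; signal change in either direction counted against DMSO.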
In general terms: ELISA stands for enzyme-linked immunosorbent assay.

Assay [16] in a line: BSK_3C_VCAM1: BioMAP Diversity Plus: 3C Assay for Vascular cell adhesion molecule 1 (VCAM1) Biomarker Activity (AID 2282999). As to conditions: BioMAP 3C HUVEC, VCAM1 ELISA, cytokine-stimulated; actives raise or lower the signal. A digest of the protocol: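 HUVEC primary cells, 24 h compound exposure; VCAM-1 by ELISA; gain/loss of signal fitted bidirectionally vs DMSO baseline.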

The nature of assay [17]: BSK_4H_Eotaxin3: BioMAP Diversity Plus: 4H Assay for Eotaxin 3 Biomarker Activity (AID 2283000).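 Also: CCL26 protein level quantified by ELISA in parallel with SRB cytotoxicity check.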 As to conditions: primary human endothelial cells (HUVEC); actives raise or lower the signal. A digest of the protocol:
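Chemicals were added to human umbilical vein endothelium cultures, and Eotaxin-3 was quantified by ELISA at 24 h. Values were derived by bidirectional fitting with DMSO serving as negative control and activity baseline.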

Molecules are shown by their SMILES. Values joined by “and” are separate entries in the source; they are usually repeats but may differ in a detail not shown here. Equal entries are not always repeated. Results filed as inconclusive are left out. Some compounds were tested as several samples or in several runs, with calls that do not always agree. Active and inactive are the calls of the source. The calls were made as follows, unless noted: active = hit-call score of the fitted dose curve at least 0.9, where 1 is the maximum; inactive = score below 0.9.

Sequence of Myc proto-oncogene protein (Homo sapiens) (P01106 whole entry, looked up, the tested form may be a part): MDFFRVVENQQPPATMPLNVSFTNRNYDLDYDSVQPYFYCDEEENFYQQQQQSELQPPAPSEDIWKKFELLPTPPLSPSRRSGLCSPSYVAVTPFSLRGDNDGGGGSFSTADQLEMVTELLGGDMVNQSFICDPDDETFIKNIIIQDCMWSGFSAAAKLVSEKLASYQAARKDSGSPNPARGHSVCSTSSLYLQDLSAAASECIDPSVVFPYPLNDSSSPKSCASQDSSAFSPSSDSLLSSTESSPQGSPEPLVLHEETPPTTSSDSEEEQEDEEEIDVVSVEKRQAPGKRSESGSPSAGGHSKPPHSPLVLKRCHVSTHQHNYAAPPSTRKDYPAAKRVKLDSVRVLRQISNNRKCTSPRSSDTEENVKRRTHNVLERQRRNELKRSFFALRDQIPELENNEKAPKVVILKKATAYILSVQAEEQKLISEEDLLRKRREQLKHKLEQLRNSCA
Sequence of Hepatocyte nuclear factor 4-alpha (Homo sapiens) (P41235 whole entry, looked up): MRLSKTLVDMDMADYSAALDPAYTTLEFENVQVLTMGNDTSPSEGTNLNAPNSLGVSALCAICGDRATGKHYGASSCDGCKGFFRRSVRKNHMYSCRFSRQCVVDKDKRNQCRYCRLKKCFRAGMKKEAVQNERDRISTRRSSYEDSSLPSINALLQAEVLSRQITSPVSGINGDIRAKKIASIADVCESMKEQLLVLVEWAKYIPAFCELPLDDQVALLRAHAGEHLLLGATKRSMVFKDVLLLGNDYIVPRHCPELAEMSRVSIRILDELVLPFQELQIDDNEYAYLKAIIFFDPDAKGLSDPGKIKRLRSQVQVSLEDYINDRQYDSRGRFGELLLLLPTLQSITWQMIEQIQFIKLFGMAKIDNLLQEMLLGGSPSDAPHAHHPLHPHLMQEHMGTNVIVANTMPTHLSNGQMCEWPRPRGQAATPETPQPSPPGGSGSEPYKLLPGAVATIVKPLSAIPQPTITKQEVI
Sequence of Nuclear receptor subfamily 4 group A member 2 (Homo sapiens) (P43354 whole entry, looked up, the tested form may be a part): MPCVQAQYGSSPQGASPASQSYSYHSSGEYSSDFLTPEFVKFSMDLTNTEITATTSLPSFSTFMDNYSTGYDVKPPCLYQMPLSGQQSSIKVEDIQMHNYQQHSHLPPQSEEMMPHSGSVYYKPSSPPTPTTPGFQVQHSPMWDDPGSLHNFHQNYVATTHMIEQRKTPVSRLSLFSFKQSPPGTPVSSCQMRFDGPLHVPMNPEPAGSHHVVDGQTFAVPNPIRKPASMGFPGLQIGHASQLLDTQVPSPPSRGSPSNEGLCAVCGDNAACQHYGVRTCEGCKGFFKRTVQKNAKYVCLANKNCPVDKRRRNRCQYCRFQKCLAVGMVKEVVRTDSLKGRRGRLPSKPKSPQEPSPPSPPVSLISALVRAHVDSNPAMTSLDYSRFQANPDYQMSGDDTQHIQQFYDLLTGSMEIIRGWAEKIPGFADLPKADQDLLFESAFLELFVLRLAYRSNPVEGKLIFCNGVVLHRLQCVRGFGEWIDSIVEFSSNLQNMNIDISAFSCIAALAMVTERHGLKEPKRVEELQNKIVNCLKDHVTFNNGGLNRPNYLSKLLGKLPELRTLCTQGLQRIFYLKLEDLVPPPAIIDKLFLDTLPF

As for `Clc1ccc(Cl)cc1`, the result in assay [1], in assay [2], in assay [3], in assay [4], in assay [5] and in [6] was inactive. The call in assay [7], in assay [8], in assay [9], in assay [10], in assay [11] and in assay [12] was inactive. Moreover, the molecule was called inactive in assay [13], in [14], in assay [15], in assay [16] and in [17].

With `Cc1ccccc1O`, the molecule was called inactive in assay [1], in [2], in [7], in assay [8], in [9] and in [10]. Further, the result in assay [11], in [12], in assay [13], in assay [14] and in assay [15] was inactive.

By AC50 is commonly meant the concentration at which the activity in the assay is half-maximal. In the case of `Sc1ccccc1`, the molecule was called inactive in assay [2], in assay [4], in assay [5], in assay [6], in assay [7] and in [8]. Moreover, the molecule was classed as inactive in assay [9], in assay [10], in assay [11], in assay [12], in [14] and in assay [15]. Also, the outcome in [16] was inactive. Also, the AC50 in assay [11] was 66 µM (active).

For the molecule `O=C(NC(=O)c1c(F)cccc1F)Nc1cc(Cl)c(OC(F)(F)C(F)F)c(Cl)c1`, the molecule was called inactive in assay [1], in assay [4], in assay [7], in assay [8], in assay [9] and in assay [10]. Further, the molecule was classed as inactive in assay [11], in assay [12], in assay [13], in assay [15] and in assay [16]. The AC50 in assay [14] was 1.03 µM (active).

Turning to `Clc1ccc(C(Cl)(Cl)Cl)cc1`, the molecule was classed as inactive in assay [2], in assay [4], in [5], in assay [7], in assay [8] and in [9]. Further, the molecule was classed as inactive in assay [11], in [12], in assay [13], in assay [14], in [15] and in assay [16].

With `CCCCCCCCCc1ccc(O)cc1`, the molecule was called inactive in assay [1], in [2], in [3], in assay [4], in [5] and in [6]. Further, the call in assay [7], in assay [8], in assay [9], in [10], in [12] and in [13] was inactive. Besides, the AC50 in assay [7] is 174 µM (active); in assay [9], 69 µM (active); in assay [10], 68.8 µM (active); in [11], 11.1 µM (active) and 26.6 µM (active) and 14.3 µM (active); in assay [14] it was 16.1 µM (active); in assay [15] it was 15.5 µM (active). The AC50 in [16] is 13.8 µM (active).

As for `COS(=O)(=O)OC`, the result in assay [1], in [2], in [4], in assay [5], in assay [6] and in [7] was inactive. Further, the result in [8], in assay [9], in assay [10], in [11], in [12] and in assay [13] was inactive. Further, the result in [14], in assay [15] and in assay [17] was inactive.

As to `Cc1cc(-c2ccc(N)c(C)c2)ccc1N`, the outcome in [1], in [2], in assay [3], in assay [4], in assay [5] and in assay [6] was inactive. The call in [7], in assay [8], in [9], in assay [11], in assay [12] and in assay [13] was inactive. For the same molecule, the outcome in assay [14] and in [15] was inactive. Moreover, the AC50 in [13] is 100 µM (active).

Source of the values: PubChem BioAssay (EPA / NIEHS).
